Measurements: PubChem BioAssay (EPA / NIEHS)
Values joined by “and” are separate entries in the source; they are usually repeats but may differ in a detail not shown here. Identical values can stand only once. Inconclusive results are not listed. Where a structure was tested more than once in an assay, its records may differ in their call. Active and inactive are the calls of the source. The calls were made as follows, unless noted: active = hit-call score of the fitted dose curve at least 0.9, where 1 is the maximum; inactive = score below 0.9.

Legend:
[1] = biological target: human RAR-related Orphan Receptor gamma (RORg), RORC (gene 6097) (UniProt P51449); test: ATG_RORg_TRANS: Attagene TRANS-FACTORIAL HepG2 Assay for human RAR-related Orphan Receptor gamma (RORg) (AID 2283011; active = hit-call score of the fitted dose curve at least 0.9, where 1 is the maximum;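 as to AC50: potency for induction of reporter transcripts above DMSO so activators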)
human RAR-related Orphan Receptor gamma (RORg), RORC (gene 6097), sequence (P51449 whole entry, looked up, the tested form may be a part): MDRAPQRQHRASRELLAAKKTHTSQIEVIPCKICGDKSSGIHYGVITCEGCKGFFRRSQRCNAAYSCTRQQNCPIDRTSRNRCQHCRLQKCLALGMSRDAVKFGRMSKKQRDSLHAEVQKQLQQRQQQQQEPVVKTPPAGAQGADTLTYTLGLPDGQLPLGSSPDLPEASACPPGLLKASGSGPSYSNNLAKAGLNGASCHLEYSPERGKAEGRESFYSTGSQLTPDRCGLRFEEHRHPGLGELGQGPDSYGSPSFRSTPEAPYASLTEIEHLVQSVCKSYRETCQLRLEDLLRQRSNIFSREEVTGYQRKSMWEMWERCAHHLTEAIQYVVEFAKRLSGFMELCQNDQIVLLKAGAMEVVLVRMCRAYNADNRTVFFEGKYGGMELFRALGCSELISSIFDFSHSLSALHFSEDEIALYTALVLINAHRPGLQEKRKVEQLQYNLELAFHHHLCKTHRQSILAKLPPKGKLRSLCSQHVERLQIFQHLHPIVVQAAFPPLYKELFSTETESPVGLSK
Outline: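 First, HepG2 liver cells were transfected with GAL4-UAS-driven reporter constructs and the RORg-Gal4 fusion. Next, they were treated with chemical for 24 h. Finally, reporter mRNA was quantified by RT-PCR and capillary electrophoresis, with upward activity fitted against DMSO.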

[2] = biological target: Retinoic acid receptor RXR-alpha (Homo sapiens) (UniProt P19793); test: OT_NURR1_NURR1RXRa_0480: Odyssey Thera (OT) 8-hour HEK293T Protein Complementation Assay for Nurr1/retinoid X receptor (RXR) (AID 2283385; active = hit-call score of the fitted dose curve at least 0.9, where 1 is the maximum)
Retinoic acid receptor RXR-alpha (Homo sapiens), sequence (P19793 whole entry, looked up, the tested form may be a part): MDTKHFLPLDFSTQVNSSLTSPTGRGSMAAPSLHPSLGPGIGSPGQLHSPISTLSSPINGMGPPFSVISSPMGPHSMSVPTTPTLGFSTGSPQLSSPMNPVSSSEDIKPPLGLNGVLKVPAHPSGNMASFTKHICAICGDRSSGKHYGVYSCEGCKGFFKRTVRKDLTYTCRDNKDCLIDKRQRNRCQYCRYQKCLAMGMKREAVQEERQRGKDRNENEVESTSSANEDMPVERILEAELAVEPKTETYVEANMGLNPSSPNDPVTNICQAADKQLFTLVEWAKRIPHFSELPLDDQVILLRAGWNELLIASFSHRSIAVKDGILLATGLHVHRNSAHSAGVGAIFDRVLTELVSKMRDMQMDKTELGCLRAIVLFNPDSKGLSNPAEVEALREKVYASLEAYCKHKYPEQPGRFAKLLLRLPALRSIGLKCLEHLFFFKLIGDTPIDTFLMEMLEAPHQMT
Outline: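 8 h compound exposure, HEK293T; Nurr1/RXRα fragment complementation; fluorescence intensity; positive fitting direction vs DMSO baseline.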

[3] = biological target: Retinoic acid receptor RXR-alpha (Homo sapiens) (UniProt P19793); test: OT_NURR1_NURR1RXRa_1440: Odyssey Thera (OT) 24-hour HEK293T Protein Complementation Assay for Nurr1/retinoid X receptor (RXR) (AID 2283386; active = hit-call score of the fitted dose curve at least 0.9, where 1 is the maximum)
Outline: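 Interaction of Nurr1 with RXRα brings fused reporter fragments together in human HEK293T cells, restoring a functional reporter. Fluorescence intensity is measured 24 h after chemical treatment, and values are analysed in the positive direction against DMSO.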

[4] = biological target: Peroxisome proliferator-activated receptor gamma (Homo sapiens) (UniProt P37231); test: OT_PPARg_PPARgSRC1_1440: Odyssey Thera (OT) 24-hour Protein-Complementation Assay for Peroxisome Proliferator-activated Receptor Gamma/ SRC-1 Co-activator (AID 2283388; active = hit-call score of the fitted dose curve at least 0.9, where 1 is the maximum;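 also: nuclear to cytoplasmic ratio of reconstituted Venus YFP fluorescence in fixed imaged cells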)
Peroxisome proliferator-activated receptor gamma (Homo sapiens), sequence (P37231 whole entry, looked up, the tested form may be a part): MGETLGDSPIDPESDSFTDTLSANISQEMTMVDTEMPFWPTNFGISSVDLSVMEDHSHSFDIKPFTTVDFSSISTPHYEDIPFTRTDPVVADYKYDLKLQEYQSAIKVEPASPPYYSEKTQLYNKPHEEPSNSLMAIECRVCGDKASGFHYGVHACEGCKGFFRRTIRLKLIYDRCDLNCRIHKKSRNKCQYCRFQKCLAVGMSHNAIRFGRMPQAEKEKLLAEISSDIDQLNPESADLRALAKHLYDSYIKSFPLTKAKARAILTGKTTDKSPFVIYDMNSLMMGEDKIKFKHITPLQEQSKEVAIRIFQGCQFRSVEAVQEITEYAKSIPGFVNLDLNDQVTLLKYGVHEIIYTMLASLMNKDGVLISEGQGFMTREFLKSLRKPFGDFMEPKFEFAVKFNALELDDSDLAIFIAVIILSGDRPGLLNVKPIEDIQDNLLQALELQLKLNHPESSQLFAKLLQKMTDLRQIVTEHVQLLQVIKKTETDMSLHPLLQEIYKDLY
Outline: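 Protein-fragment complementation between PPARg and coactivator SRC-1 was measured by fluorescence imaging in transiently transfected HEK293T cells after 24 h treatment. Signal was quantified as N/C ratio in the 488 nm channel, with DMSO as negative control.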

[5] = ACEA_AR_agonist_AUC_viability: ACEA Biosciences xCELLigence Real-Time Cell Analysis on Androgen Receptor Agonism for Viability (AID 2283775; active = hit-call score of the fitted dose curve at least 0.9, where 1 is the maximum;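 as to AC50: viability read 80 hours after compound addition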)
Outline: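 Real-time impedance tracking of 22Rv1 growth, readings every 5 min for 5 h then hourly; area-under-curve viability endpoint at 80 hours, relative to DMSO. Compounds at eight concentrations, 1:4 steps, top 100 uM, n = 2.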

[6] = ACEA_AR_antagonist_AUC_viability: ACEA Biosciences xCELLigence Real-Time Cell Analysis on Androgen Receptor Antagonism for Viability (AID 2283776; active = hit-call score of the fitted dose curve at least 0.9, where 1 is the maximum;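 also: 22Rv1 human prostate cancer cells growing on impedance electrode plates; hits lower the growth signal relative to DMSO meaning cytotoxicity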)
Outline: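 Impedance read-out (RT-CES): area under growth curve at 80 h post-dose, loss of signal scored vs DMSO baseline. 22Rv1 cells; 8-pt 1:4 series, top 100 uM final, ≤0.5% DMSO; biological duplicate.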

[7] = BSK_3C_uPAR: BioMAP Diversity Plus: 3C Assay for Urokinase-type plasminogen activator receptor (uPAR) Biomarker Activity (AID 2282998); conditions: BioMAP 3C HUVEC, uPAR biomarker ELISA; actives raise or lower the signal
Outline: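 A multiplexed primary-cell system built on human umbilical vein endothelium was used, with chemical present for 24 h before reading. Cell-surface uPAR was detected by ELISA; signal change in either direction counted against DMSO.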

[8] = BSK_4H_Eotaxin3: BioMAP Diversity Plus: 4H Assay for Eotaxin 3 Biomarker Activity (AID 2283000); conditions: primary human endothelial cells (HUVEC); actives raise or lower the signal
Outline: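 Chemicals were added to human umbilical vein endothelium cultures, and Eotaxin-3 was quantified by ELISA at 24 h. Values were derived by bidirectional fitting with DMSO serving as negative control and activity baseline.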

[9] = read-out: Monocyte Chemoattractant Protein-1 (MCP1), CCL2 (gene 6347); test: BSK_4H_MCP1: BioMAP Diversity Plus: 4H Assay for Monocyte Chemoattractant Protein-1 (MCP1) Biomarker Activity (AID 2283018); conditions: primary human endothelial cells (HUVEC); actives raise or lower the signal
Outline: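 ELISA read-out of MCP-1 from human vascular endothelial primary cells taken at 24 hours after compound exposure. Activity was fitted in both directions relative to DMSO, which served as negative control.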

[10] = read-out: Monokine induced gamma interferon (MIG), CXCL9 (gene 4283); test: BSK_3C_MIG: BioMAP Diversity Plus: 3C Assay for Monokine induced gamma interferon (MIG) Biomarker Activity (AID 2283021); conditions: primary human endothelial cells (HUVEC); actives raise or lower the signal;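 as to AC50: MIG protein level measured by immunoassay in the treated endothelial cultures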
Outline: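 Read-out is ELISA detection of MIG on human umbilical vein endothelial cells, taken 24 h after dosing. Gain or loss of signal was scored relative to DMSO controls using bidirectional curve fitting.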

[11] = read-out: Urokinase-type plasminogen activator receptor (uPAR), PLAUR (gene 5329); test: BSK_4H_uPAR: BioMAP Diversity Plus: 4H Assay for Urokinase-type plasminogen activator receptor (uPAR) Biomarker Activity (AID 2283030); conditions: primary human endothelial cells (HUVEC); actives raise or lower the signal
Outline: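 Cell-surface uPAR ELISA signal, measured 24 h after dosing human umbilical vein endothelial cells, was analyzed with bidirectional fitting relative to DMSO. Parallel SRB staining of total protein tracked overt cytotoxicity.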

[12] = read-out: Plasminogen activator inhibitor-1 (PAI1), SERPINE1 (gene 5054); test: BSK_BE3C_PAI1: BioMAP Diversity Plus: BE3C Assay for Plasminogen activator inhibitor-1 (PAI1) Biomarker Activity (AID 2283037); conditions: primary human bronchial epithelial cells; actives raise or lower the signal
Outline: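 Primary human lung bronchial epithelial cells; chemical dosing; 24 h; PAI-1 measured by ELISA; bidirectional fit referenced to DMSO as negative control.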

[13] = read-out: urokinase plasminogen activator (uPA), PLAU (gene 5328); test: BSK_BE3C_uPA: BioMAP Diversity Plus: BE3C Assay for urokinase plasminogen activator (uPA) Biomarker Activity (AID 2283038); conditions: primary human bronchial epithelial cells; actives raise or lower the signal
Outline: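 Bronchial epithelial cells (human, primary); chemical 24 h; uPA by ELISA; bidirectional fit vs DMSO. SRB (0.1%, after 10% TCA fixation, 560 nm) in parallel cultures for cytotoxicity.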

[14] = read-out: Thrombomodulin, THBD (gene 7056); test: BSK_CASM3C_Thrombomodulin: BioMAP Diversity Plus: CASM3C Assay for Thrombomodulin Biomarker Activity (AID 2283051); conditions: primary human coronary artery smooth muscle cells; actives raise or lower the signal;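 also: thrombomodulin protein level measured by ELISA 24 h after dosing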
[15] = read-out: Interleukin-8 (IL8), CXCL8 (gene 3576); test: BSK_LPS_IL8: BioMAP Diversity Plus: LPS Assay for Interleukin-8 (IL8) Biomarker Activity (AID 2283078); conditions: primary human HUVEC with PBMC; actives raise or lower the signal
Outline: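 Readout is IL-8 by ELISA, taken 24 h after compounds were added to LPS-stimulated endothelial/PBMC co-cultures. Both increases and decreases relative to DMSO control were scored through bidirectional fitting.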

[16] = CCTE_Harrill_HTTr_CellCount_MCF7: CCTE's Cell Proliferation Assessment for the High-Throughput Transcriptomics (HTTr) Platform, Harrill Lab (AID 2284012; active = hit-call score of the fitted dose curve at least 0.9, where 1 is the maximum;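 also: count of Hoechst-stained nuclei per well by high-content imaging in MCF-7 cells; cells exposed to compound for six hours; intended direction is loss of nuclei count meaning fewer cells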)
Outline: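 Chemicals in eight-point dilution series are added to MCF-7 cells for six hours, nuclei are stained with Hoechst and imaged, and per-well nuclei counts are fitted in both directions relative to DMSO controls.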

[17] = biological target: Bile acid receptor (Homo sapiens) (UniProt Q96RI1); test: ATG_FXR_TRANS: Attagene TRANS-FACTORIAL HepG2 Assay for Farnesoid X Receptor (FXR) (AID 2282979; active = hit-call score of the fitted dose curve at least 0.9, where 1 is the maximum;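 also: hits raise reporter mRNA above DMSO so AC50 marks FXR activation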); conditions: HepG2 Attagene TRANS FXR-GAL4 reporter transcription
Bile acid receptor (Homo sapiens), sequence (Q96RI1 whole entry, looked up, the tested form may be a part): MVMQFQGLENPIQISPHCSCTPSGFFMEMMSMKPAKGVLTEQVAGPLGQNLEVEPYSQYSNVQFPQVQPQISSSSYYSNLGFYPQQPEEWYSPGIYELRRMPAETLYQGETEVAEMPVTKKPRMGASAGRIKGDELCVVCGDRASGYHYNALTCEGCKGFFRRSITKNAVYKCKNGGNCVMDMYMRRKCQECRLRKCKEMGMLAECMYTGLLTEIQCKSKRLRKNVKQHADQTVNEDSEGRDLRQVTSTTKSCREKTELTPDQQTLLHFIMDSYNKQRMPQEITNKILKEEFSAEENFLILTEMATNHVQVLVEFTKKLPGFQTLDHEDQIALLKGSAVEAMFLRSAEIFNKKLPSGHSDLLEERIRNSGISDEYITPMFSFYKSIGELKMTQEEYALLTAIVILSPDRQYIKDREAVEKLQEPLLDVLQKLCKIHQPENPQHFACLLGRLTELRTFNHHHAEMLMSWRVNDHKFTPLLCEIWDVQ
Outline: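 Transient transfection of HepG2 with multiplexed GAL4-UAS reporter units; exogenous FXR-GAL4 chimera. Dose 24 h → TriZol RNA → oligo(dT) RT → PCR, 6-FAM primer extension, HpaI cut → CE. Gain vs DMSO.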

[18] = CCTE_Harrill_HTTr_Viability_MCF7: CCTE's 6-hour Cell Viability Assessment for the High-Throughput Transcriptomics (HTTr) Platform, in MCF-7 cells cultured in DMEM + 10% fetal bovine serum, Harrill Lab (AID 2284010)
Outline: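 Cells were dosed with chemicals in an eight-point dilution series, imaged 6 hours later for propidium iodide uptake, and the endpoint was analyzed by bidirectional fitting against DMSO as negative control.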

[19] = biological target: Estrogen receptor beta (Homo sapiens) (UniProt Q92731); test: OT_ER_ERbERb_1440: Odyssey Thera (OT) 24-hour HEK293T Protein-Complementation Assay for Estrogen Receptor-beta/-beta Homodimer (AID 2283380; active = hit-call score of the fitted dose curve at least 0.9, where 1 is the maximum;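 also: fluorescence gain from ER beta LBD homodimer complementation read by laser scanning cytometry; scored as signal increase over DMSO baseline for both agonists and antagonists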)
Estrogen receptor beta (Homo sapiens), sequence (Q92731 whole entry, looked up, the tested form may be a part): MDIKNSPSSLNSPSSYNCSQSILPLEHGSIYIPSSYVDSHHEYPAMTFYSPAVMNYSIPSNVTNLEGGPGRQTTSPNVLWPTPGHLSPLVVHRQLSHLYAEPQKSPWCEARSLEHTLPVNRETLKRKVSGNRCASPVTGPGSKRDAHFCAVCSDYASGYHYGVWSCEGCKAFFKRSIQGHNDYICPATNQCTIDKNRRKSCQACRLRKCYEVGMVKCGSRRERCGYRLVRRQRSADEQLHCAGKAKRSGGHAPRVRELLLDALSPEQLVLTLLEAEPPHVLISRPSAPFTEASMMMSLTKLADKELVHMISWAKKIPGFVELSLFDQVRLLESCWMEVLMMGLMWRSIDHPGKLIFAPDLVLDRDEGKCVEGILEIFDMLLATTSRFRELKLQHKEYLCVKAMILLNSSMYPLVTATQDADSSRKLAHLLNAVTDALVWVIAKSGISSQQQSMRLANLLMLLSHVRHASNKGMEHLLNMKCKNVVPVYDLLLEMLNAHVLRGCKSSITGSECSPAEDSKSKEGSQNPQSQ
Outline: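 Fluorescence increase, nuclear for agonists or whole-cell for antagonists, relative to DMSO vehicle, quantified by laser scanning cytometer after fixation and Draq5 staining. Readout from 24 h treatment of HEK293T cells carrying complementation-paired ER beta LBD (aa 310-547).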

[20] = ATG_ERE_CIS: Attagene CIS-FACTORIAL HepG2 Assay for Estrogen Response Element (ERE) (AID 2282940); conditions: HepG2 ERE cis-reporter, Attagene RNA transcript; actives raise or lower the signal
Outline: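 Fluorescence of capillary-separated, FAM-labelled reporter cDNA fragments indicates reporter mRNA levels in HepG2 cells exposed to chemicals for 24 h. Transient transfection with cis-regulated units; data fitted in both directions against DMSO.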

Measured: AC50

[CH3][Sn]([CH3])([Cl])[Cl]
inactive: [1] | [2] | [4] | [5] | [6]
active: [3] 82.1 µM

N#CCCCCC#N
not listed: [3] | [5] | [17] | [18] | [19] | [20]
inactive: all other assays above

CC(C)CCCCCCCOC(=O)c1ccccc1C(=O)OCCCCCCCC(C)C
not listed: [2] | [3] | [4] | [5] | [6] | [19] | [20]
inactive: all other assays above

O=C(NCNC(=O)NC1C(=O)NC(=O)N1CO)NC1C(=O)NC(=O)N1CO (centres undefined)
inactive: [1] | [19] | [2] | [4] | [5] | [6]
active: [3] 78 µM

CCC[N+](=O)[O-]
inactive: [1] | [16]

CC1(C)[C@H](C(=O)O[C@H](C#N)c2cccc(Oc3ccccc3)c2)[C@@H]1C=C(Br)Br
inactive: [7] | [8] | [9] | [10] | [11] | [12] | [13] | [14] | [15] | [19] | [2] | [4] | [5] | [6] | [18]
active: [7] 0.0401 µM | [8] 0.3 µM | [9] 0.252 µM | [11] 5.23 µM | [14] 8.23 µM | [5] 50 µM | [6] 50 µM

[Cl][Sb]([Cl])[Cl]
inactive: [1] | [18] | [16]

CCOC(=O)C1OC1(C)c1ccccc1 (centres undefined)
inactive: [2] | [3] | [4] | [5]
active: [19] 37.3 µM

CCN(CC)C(=S)S
inactive: [20] | [1]

CCNCC
inactive: [1]

O=[N+]([O-])c1ccc(Cl)cc1
not listed: [2] | [4] | [6] | [16] | [17] | [20]
inactive: all other assays above

BrCBr
inactive: [20] | [1]

O=S(=O)(O)OOS(=O)(=O)O
inactive: [1] | [19] | [2] | [4] | [5] | [6]

C[N+](C)(C)CC(=O)[O-]
inactive: [20] | [1] | [18]

O=C1C=CC(=O)C=C1
inactive: [7] | [9] | [10] | [11] | [13] | [15] | [18] | [16]
active: [7] 12.8 µM | [8] 20 µM | [9] 33.4 µM | [10] 35.6 µM | [12] 1.68 µM and 14.6 µM | [14] 8.44 µM and 20 µM | [15] 23.6 µM

CC(Cc1ccc(C(C)(C)C)cc1)CN1C[C@@H](C)O[C@@H](C)C1 (some centres undefined)
active: [2] 66.8 µM | [3] 81 µM
inactive: [17] | [19] | [4] | [5] | [6] | [18]

O=[N+]([O-])c1cc(C(F)(F)F)c(Cl)c([N+](=O)[O-])c1Cl
inactive: [20]
active: [17] 53.3 µM | [1] 7.97 µM

CCC(C)c1cc([N+](=O)[O-])cc([N+](=O)[O-])c1OC(=O)C=C(C)C (centres undefined)
inactive: [14]
active: [7] 7.18 µM | [8] 6.83 µM | [9] 5.34 µM | [10] 35.3 µM | [11] 5.79 µM | [12] 11 µM | [13] 31.9 µM | [15] 20 µM

CCC(C)(C)O
inactive: [20] | [1] | [18] | [16]

COC(C)(C)CCC[C@H](C)C/C=C/C(C)=C/C(=O)OC(C)C
inactive: [1] | [12] | [13]
active: [7] 33.5 µM | [8] 29.4 µM | [9] 29.8 µM | [10] 39.2 µM | [11] 32.6 µM | [14] 14.3 µM | [15] 33.5 µM

CNC(=O)Oc1cc(C)c(SC)c(C)c1
active: [20] 26.5 µM | [8] 20 µM
inactive: [7] | [9] | [10] | [11] | [12] | [13] | [14] | [15] | [18] | [16]

Nc1ccccc1C(=O)Oc1ccc2ccccc2c1
active: [20] 18.1 µM

CCc1cc(C)cc(CC)c1-c1c(OC(=O)C(C)(C)C)n2n(c1=O)CCOCC2
active: [7] 4 µM | [8] 20 µM | [12] 6.89 µM | [15] 0.016 µM
inactive: [20] | [1] | [9] | [10] | [11] | [13] | [14] | [18]
